# Laboratory results taken from ChEMBL document CHEMBL3988442, “University of Dundee, Small-Polar-MMV Screening Library” (2021).
# The campaign covered roughly 53,000 compounds. About 900 (1.7%) showed an effect of 50% or more. Only a selection was taken, and strong results are over-represented in it overall.
# Tested on: Mycobacterium tuberculosis
# Test: Cornell - Phenotypic assay to identify agents that inhibit growth of Mycobacterium tuberculosis
# Type: functional
# Design: scale not given: direction of the effect not stated beside the values
# Conditions: 10 mM as filed; unlikely as a test dose
row,SMILES,Percent Effect [%]
1,COCCNC(=O)C(C)n1nc(-c2ccc(C)o2)cc(N)c1=O (configuration not stated),-59.92
2,Cc1cc(=O)[nH]c(NC2CCN(S(=O)(=O)c3ccccc3)CC2)n1,26.85
3,CCC(C(=O)NCCc1nc(C)cc(C(F)(F)F)n1)n1cccn1 (configuration not stated),-40.59
4,COc1ccccc1C1(CNc2nnc(C)c(C)c2C#N)CCCC1,86.76
5,Cc1cccc(CN2CCCCC23CCNC3)n1.O=C(O)C(F)(F)F.O=C(O)C(F)(F)F (configuration not stated),9.569
6,O=C(c1cc(COc2ccc3c(c2)OCO3)[nH]n1)N1CCOCC1,35.93
7,CC(=O)N1CCCC(c2ccc(C(=O)NC3CCCC3)cn2)C1 (configuration not stated),-27.02
8,N#Cc1nc(COc2ccc3c(c2)OCO3)oc1N1CCCCCC1,35.88
9,Cc1noc(CN(Cc2ccc3c(c2)OCO3)C2CCCC2)n1,4.979
10,CC(C)c1cc(C2CCCN2C(=O)CN2C(=O)OC(C)(C)C2=O)no1 (configuration not stated),16.26
11,CCn1cnnc1C1CCN(C(=O)c2cccc(C)c2C)CC1,-30.53
12,COc1cc(C2CC(=O)Oc3cc(C)[nH]c(=O)c32)ccc1O (configuration not stated),15.79
13,COCc1noc(CN2C[C@H](NS(C)(=O)=O)[C@@H](C3CC3)C2)n1,15.5
14,Cc1nc(C)n(CC2CCCN(CCC(=O)Nc3cc(C)on3)C2)n1 (configuration not stated),-4.464
15,Cc1nc[nH]c1CNCc1cccnc1N(C)C1CCCCC1,-125.1
16,COC(=O)c1cc(OCC2CCC2)cc(C(=O)N[C@H]2CCCC[C@@H]2O)c1,13.96
17,Cn1ccnc1-c1ccc(NCCC2COc3ccccc3O2)nn1 (configuration not stated),46.99
18,Cc1ccc(CSc2nc(N)cc(NCCS(=O)(=O)N(C)C)n2)cc1,52.28
19,Cc1ccccc1CN(C)CC(O)COCc1ccccc1Cl (configuration not stated),-1.891
20,O=C(NCCCN1CCOCC1)c1ccc(-n2ccc3ccccc32)s1,-5.378
21,Cl.Nc1cccnc1N1CCCCCC1,72.92
22,O=C(NCCNC(=O)c1scnc1Cl)c1ccccc1Cl,2.223
23,Clc1ccc(OCCc2cc(C3CCN(c4ncccn4)C3)n[nH]2)cc1 (configuration not stated),81.19
24,COc1c(CNCc2nnc3n2CCCCC3)c(C(C)C)nn1C.Cl,-4.214
25,CCc1c(C)sc2c1c(N)nc(=O)n2CCN1CCCCC1,22.93
26,CCCNC(=O)C(C)N1CCC(C(=O)Nc2cnn(CC)c2)CC1 (configuration not stated),-1.052
27,O=C(O)c1cc(/C=C/c2cccc3ccccc23)ncn1,65.34
